Laboratory results reported in PubChem BioAssay.
Unmarked numbers belong to inactive results. For some of these results: Measured potencies and affinities stand elsewhere. Activity calls are given as the source filed them. Unless noted, the rule behind the calls is not given here.

Experiments:
[1] = antimalarial activity against Dd2 strain (AID 2302;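 active = growth inhibition above 50% at the single 2 µM test dose, taken to imply half-maximal potency below 2 µM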;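 note: 0% = DMSO untreated growth and 100% = chloroquine plus artemisinin killed control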); settings: P. falciparum Dd2 in RBCs, LDH growth readout, 72 h; at 2 µM; stronger effect = higher value
[2] = human hepatoma cell viability loss – ATP luminescence, cytotoxicity control for P. falciparum antimalarial project, primary screen (AID 2303;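 active = inhibition above 50%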;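 note: 0% = DMSO wells and 100% = digitonin-killed cells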); settings: HepG2 viability, 24-48 h, at 10 µM, stronger effect = higher value
[3] = target: L-lactate dehydrogenase (Plasmodium falciparum (isolate CDC / Honduras)) (UniProt Q27743); test: PfLDH activity inhibition – cell lysate, 3D7 strain, counter-screen for P. falciparum growth inhibition project (AID 2304);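 note: 0% = vehicle and 100% = reference inhibitor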; settings: P. falciparum 3D7 crude extract, LDH APAD/NBT absorbance; at 2 µM; stronger effect = higher value
L-lactate dehydrogenase (Plasmodium falciparum (isolate CDC / Honduras)), sequence (Q27743 whole entry, looked up): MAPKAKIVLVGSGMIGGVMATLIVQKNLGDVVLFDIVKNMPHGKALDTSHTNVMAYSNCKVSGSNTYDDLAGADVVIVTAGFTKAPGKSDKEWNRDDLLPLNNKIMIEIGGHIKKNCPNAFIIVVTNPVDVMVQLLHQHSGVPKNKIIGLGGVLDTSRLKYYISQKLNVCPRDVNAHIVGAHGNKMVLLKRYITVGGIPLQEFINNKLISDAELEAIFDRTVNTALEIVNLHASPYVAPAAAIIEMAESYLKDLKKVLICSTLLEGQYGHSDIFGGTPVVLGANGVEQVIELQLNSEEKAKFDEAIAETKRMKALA

[4] = inhibition of 3D7 malaria parasite growth – strain 3D7 (AID 2306);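 note: 0% = DMSO wells and 100% = chloroquine plus artemisinin control wells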; settings: P. falciparum 3D7 erythrocytic growth, LDH absorbance, 72 h; at 2 µM; stronger effect = higher value
[5] = target: Calcium-dependent protein kinase 1 (Plasmodium falciparum (isolate 3D7)) (UniProt P62344); test: PfCDPK1 kinase inhibitors, biochemical, TCAMS library (AID 1159585; cut-off not given, nearly all actives have IC50 up to about 0.98 µM;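 note: inhibitors leave more ATP so luminescence rises with inhibition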); settings: recombinant PfCDPK1, Kinase-Glo ATP depletion luminescence
Calcium-dependent protein kinase 1 (Plasmodium falciparum (isolate 3D7)), sequence (P62344 whole entry, looked up): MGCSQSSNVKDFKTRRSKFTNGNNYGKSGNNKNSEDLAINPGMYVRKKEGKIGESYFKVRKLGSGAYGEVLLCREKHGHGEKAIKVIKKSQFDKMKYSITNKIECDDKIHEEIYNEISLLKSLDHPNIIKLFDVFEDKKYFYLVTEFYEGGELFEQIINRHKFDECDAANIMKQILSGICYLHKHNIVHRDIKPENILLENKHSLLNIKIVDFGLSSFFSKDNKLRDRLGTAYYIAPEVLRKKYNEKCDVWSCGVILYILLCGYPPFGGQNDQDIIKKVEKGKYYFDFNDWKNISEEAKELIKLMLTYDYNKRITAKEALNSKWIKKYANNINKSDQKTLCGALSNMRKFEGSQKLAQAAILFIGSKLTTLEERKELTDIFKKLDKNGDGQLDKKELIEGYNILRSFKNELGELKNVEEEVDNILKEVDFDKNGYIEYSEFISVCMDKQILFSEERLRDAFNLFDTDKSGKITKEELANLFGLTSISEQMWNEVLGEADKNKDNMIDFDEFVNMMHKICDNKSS

[6] = target: Plasmodium falciparum protein kinase 6 (PK6, PF3D7_1337100) (UniProt Q8IDW1); test: PfPK6 kinase inhibitors, biochemical, TCAMS library (AID 1159586); settings: recombinant PfPK6, Kinase-Glo ATP depletion luminescence
Plasmodium falciparum protein kinase 6 (PK6, PF3D7_1337100), sequence (Q8IDW1 1-305): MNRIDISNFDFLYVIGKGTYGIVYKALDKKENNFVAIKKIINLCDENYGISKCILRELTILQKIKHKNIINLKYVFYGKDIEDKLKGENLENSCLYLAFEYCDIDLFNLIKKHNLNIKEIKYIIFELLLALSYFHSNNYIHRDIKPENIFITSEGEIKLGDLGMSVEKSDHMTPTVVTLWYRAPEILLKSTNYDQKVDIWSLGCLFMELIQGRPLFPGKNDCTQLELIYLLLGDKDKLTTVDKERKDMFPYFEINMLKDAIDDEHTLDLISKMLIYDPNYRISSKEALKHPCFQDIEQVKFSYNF

[7] = target: Protein kinase 7 (PK7), Plasmodium falciparum 3D7 (PF3D7_0213400) (UniProt Q7YTF7); test: inhibition of Plasmodium PK7 catalytic activity – biochemical, TCAMS antimalarial set, Kinase-Glo luminescence (AID 1159587); settings: recombinant PfPK7, Kinase-Glo ATP depletion luminescence
Protein kinase 7 (PK7), Plasmodium falciparum 3D7 (PF3D7_0213400), sequence (Q7YTF7 1-343): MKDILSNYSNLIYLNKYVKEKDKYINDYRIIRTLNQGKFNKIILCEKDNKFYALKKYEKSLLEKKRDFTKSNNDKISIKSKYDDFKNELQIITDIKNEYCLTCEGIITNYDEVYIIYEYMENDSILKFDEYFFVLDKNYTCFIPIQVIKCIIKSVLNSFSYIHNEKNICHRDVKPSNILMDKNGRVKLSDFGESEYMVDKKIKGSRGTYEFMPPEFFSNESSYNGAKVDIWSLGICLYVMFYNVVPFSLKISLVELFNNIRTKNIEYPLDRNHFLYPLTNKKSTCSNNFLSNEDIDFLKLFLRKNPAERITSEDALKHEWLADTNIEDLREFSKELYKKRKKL

[8] = target: Calcium-dependent protein kinase 4 (Plasmodium falciparum (isolate 3D7)) (UniProt Q8IBS5); test: PfCDPK4 kinase inhibitors, biochemical, TCAMS library (AID 1159588; cut-off not given, nearly all actives have IC50 up to about 0.91 µM); settings: recombinant PfCDPK4, Kinase-Glo ATP depletion luminescence
Calcium-dependent protein kinase 4 (Plasmodium falciparum (isolate 3D7)), sequence (Q8IBS5 whole entry, looked up): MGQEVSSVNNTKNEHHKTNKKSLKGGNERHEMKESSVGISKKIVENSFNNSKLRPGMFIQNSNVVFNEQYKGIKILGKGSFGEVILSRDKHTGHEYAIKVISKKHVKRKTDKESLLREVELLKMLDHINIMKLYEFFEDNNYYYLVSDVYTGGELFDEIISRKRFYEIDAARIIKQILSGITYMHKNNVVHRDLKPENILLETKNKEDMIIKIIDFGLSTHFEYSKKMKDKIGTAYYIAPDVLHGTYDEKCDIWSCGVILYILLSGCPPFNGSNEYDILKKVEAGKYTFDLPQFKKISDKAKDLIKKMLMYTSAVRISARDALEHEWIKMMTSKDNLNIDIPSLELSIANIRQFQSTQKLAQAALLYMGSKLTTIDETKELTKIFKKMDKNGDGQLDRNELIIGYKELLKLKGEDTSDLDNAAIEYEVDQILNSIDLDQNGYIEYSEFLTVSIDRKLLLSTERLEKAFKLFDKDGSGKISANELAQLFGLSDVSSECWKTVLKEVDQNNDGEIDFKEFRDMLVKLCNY

SMILES | growth inhibition [1] | inhibition [2] | inhibition [3] | growth inhibition [4] | outcome [5] | outcome [6] | outcome [7] | outcome [8]
CC(C)c1ccc(NS(=O)(=O)c2cccc(C(=O)NC3CCN(CC4CCCCC4)CC3)c2)cc1 | 69% (active) | 71% (active) | 0% | 93% (active) | inactive | inactive | inactive | inactive
CCOc1cc(C(=O)NCc2ccc(Cl)c(Cl)c2)ccc1-c1nc2ccc(Cl)cc2[nH]1 | 4% | 10% | -2% | 97% (active) | inactive | inactive | inactive | inactive
CCCCN(C)CC#Cc1ccc2[nH]c(C)c(Cl)c(=O)c2c1 | 97% (active) | -2% | -6% | 98% (active) | inactive | inactive | inactive | inactive
c1ccc(CCNc2nc(NCC(c3ccccc3)c3ccccc3)c3[nH]cnc3n2)cc1 | 95% (active) | 9% | -1% | 100% (active) | inactive | inactive | inactive | inactive
COc1ccc2nccc([C@@H](O)CN3CCC(NC/C=C/c4cccnc4)CC3)c2c1 | 19% | -7% | -2% | 100% (active) | inactive | inactive | inactive | inactive
NC(=O)c1ccc(NCC(=O)Nc2cccc(-c3cccc(-c4nc5ccc(C(F)(F)F)cc5[nH]4)c3)c2)cc1 | 41% | 32% | 1% | 99% (active) | inactive | inactive | inactive | inactive
CC(C)(C)c1ccc2nc(-c3ccc(/C=C/C(=O)NCc4ccc(Cl)c(Cl)c4)cc3)[nH]c2c1 | 17% | 41% | 0% | 97% (active) | inactive | inactive | inactive | inactive
CC1CCN(C(=O)CSc2nc(-c3ccc(C(C)C)cc3)no2)CC1 | 84% (active) | -1% | 2% | 98% (active) | inactive | inactive | inactive | inactive
O=C(Cn1c(SCc2cccc(F)c2F)cc(=O)c2ccccc21)N(CCN1CCCCC1)Cc1ccc(-c2ccc(C(F)(F)F)cc2)cc1 | 82% (active) | 41% | -1% | 99% (active) | inactive | inactive | inactive | inactive
CCN(CC)CCc1ccc2c(=O)cc(CCc3cccc(F)c3F)n(CC(=O)N(C)Cc3ccc(-c4ccc(C(F)(F)F)cc4)cc3)c2c1 | 45% | 98% (active) | 1% | 97% (active) | inactive | inactive | inactive | inactive
O=C(/C=C/c1ccc(Cl)c(Cl)c1)NCCCCCN1CCCC(CNC(=O)Nc2ccc(Oc3ccccc3)cc2)C1 (stereo not given) | 6% | 26% | -2% | 99% (active) | inactive | inactive | inactive | inactive
CC(C)(C)OC(=O)/C=C(\C(=O)OCc1ccc([N+](=O)[O-])cc1)c1csc(NC(c2ccccc2)(c2ccccc2)c2ccccc2)n1 | 97% (active) | 2% | 3% | 96% (active) | inactive | inactive | inactive | inactive
CC(CN1CCN(C)CC1)C(=O)Nc1cccc(-c2ccc(-c3nc4ccc(F)cc4[nH]3)cc2)c1 (stereo not given) | 98% (active) | 10% | 1% | 101% (active) | inactive | inactive | inactive | inactive
OCC1CCN(Cc2cccc(-c3cccc(-c4nc5ccc(C(F)(F)F)cc5[nH]4)c3)c2)CC1 | 101% (active) | 24% | -3% | 102% (active) | inactive | inactive | inactive | inactive
Cc1ccc(NC(=O)Nc2ccc(Cl)cc2)cc1-c1ccc(C(=O)Nc2ccncc2)cc1 | 63% (active) | 54% (active) | -1% | 99% (active) | inactive | inactive | inactive | inactive
CCOC(=O)c1c[nH]c2c(sc3cc(OC)ccc32)c1=O | 93% (active) | -6% | 3% | 96% (active) | inactive | inactive | inactive | inactive
CCNC(=O)Nc1cccc(-c2ccc(-c3nc4c(C)cccc4[nH]3)s2)c1 | 20% | 32% | -4% | 96% (active) | inactive | inactive | inactive | inactive
Oc1ccccc1N1CCN(c2ccc(-c3nc4ccccc4[nH]3)cn2)CC1 | 50% (active) | -12% | -2% | 97% (active) | inactive | inactive | inactive | inactive
O=C(Nc1ccc(-c2cccc(CN3CCC(O)CC3)c2)cc1)c1cccc(Cl)c1 | 14% | 50% (active) | 3% | 94% (active) | inactive | inactive | inactive | inactive
Cc1cc(NN=Cc2ccc(Cl)cc2)c2cccc(C)c2n1 | 47% | -1% | 2% | 103% (active) | inactive | inactive | inactive | inactive
